# Rows were chosen to be rich in hits. Some 19% of all compounds tested hit in one or more screens of this group.
# HT1080 IDH1KD tx: toxicity to HT-1080 IDH1 knockdown cells (counter line); HT-1080 IDH1 knockdown viability, ATP luminescence, 48 h; Potency, µM (doses to about 46.1 µM), inactives show at the highest dose activity, negative = toxicity, usual class: cytotoxic; 360,000 tested, 2% active; AID 686971;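 also: potency is read from the fitted curve at half-maximal effect; 0% = DMSO wells and -100% = cell-free medium wells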
#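 After a 2 h attachment period, IDH1KD HT-1080 cells took pin-transferred compound for 48 h at 37 °C; ATP-based luminescence after 10 min room-temperature reagent incubation reported viability.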
# DT40 TDP1 CPT: DT40-hTDP1 cell growth loss with CPT. chicken DT40 Tdp1-/-;hTDP1 cells + 20 nM CPT, ATP luminescence, 48 h. Potency, µM (titrated, usually from 46.2 µM), inactives show at the top dose activity change, negative = growth inhibition, hits mostly inhibitors. 420,000 tested, 12% active. AID 686979; also: potency is read from the fitted curve at half-maximal effect; nearly all actives have a fitted effect of over 55% in size
#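 Cell growth measured by CellTiter-Glo luminescence after a minimum 48 h, 37 C compound exposure with 20 nM CPT in Tdp1-knockout DT40 cells stably expressing hTDP1, seeded 400/well; qHTS titration format.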
# DT40 TDP1 no CPT: qHTS for Inhibitors of human tyrosyl-DNA phosphodiesterase 1 (TDP1): qHTS in cells in absence of CPT; DT40 Tdp1-/- hTDP1 cells, no CPT, ATP luminescence, 48 h; Potency, µM (titrated, usually from 46.2 µM), inactives show top-dose activity change, negative = growth inhibition, most hits filed as inhibitors; 420,000 tested, 15% active; AID 686978, 2013; also: potency is read from the fitted curve at half-maximal effect; nearly all actives have a fitted effect of over 55% in size
#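 Chicken DT40 Tdp1-/- cells stably complemented with human TDP1 were seeded at 400 cells/well with DMSO in place of 20 nM camptothecin. After compound pinning, cells grew at least 48 hr at 37 °C; viability read by CellTiter-Glo luminescence.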
# ELG1 repair inh: inhibitors of ELG1-dependent DNA repair in HEK293T cells; 330,000 tested, 2.3% active; Potency, µM (titrated, usually from 46.1 µM), for inactives: at the highest dose activity change, negative = inhibition, hits mostly inhibitors; HEK293T ELG1-luciferase reporter, luminescence, 16 h; DNA damage induced by 5-fluorouridine; also: potency is read from the fitted curve at half-maximal effect; nearly all actives have a fitted effect of over 55% in size
#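 Quantitative HTS, concentration-response format. 2,000 cells/well co-treated with 5-fluorouridine and compound, 16 hr in 5% CO2 at 37 °C; ONE-Glo luminescence read after 30 min.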
# HT1080NT lethal: kills 2HG-producing HT-1080-NT fibrosarcoma cells | HT-1080-NT fibrosarcoma viability, CellTiter-Glo ATP luminescence, 48 h | Potency, µM (highest dose often 46.1 µM), for inactives: at the top dose activity, negative = less viability, actives largely listed as cytotoxic | 360,000 tested, 1.6% active;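 also: NT is the 2HG producing partner of a matched IDH1 knockdown line; potency is read from the fitted curve at half-maximal effect; 0% = DMSO-treated cells and -100% = media-only wells without cells; nearly all actives have a fitted effect of over 55% in size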
#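 A 48-hour cytotoxicity screen used HT-1080-NT cells plated 2 hours before compound delivery. ATP-based CellTiter-Glo luminescence measured viability, normalized to DMSO and no-cell controls.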
# IL1B secr inh: blocks inflammasome-driven IL-1 beta release; THP-1 LPS/ATP IL-1B secretion, AlphaLISA, 16 h; stronger effect = lower value; activity change, % at 57.5 µM; 360,000 tested, 4.7% active; in the data active = activity change below about -50%; inconclusive = mostly about -30% to -49%
#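 Secreted IL-1B measured by AlphaLISA bead assay after 16 h compound exposure of THP-1 cells; compounds (final up to 57.5 uM) added 1 h before LPS (250 ng/mL) and ATP (1.25 mM) stimulation; lower signal means less secretion.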
# Starred values were filed as active, the others as inactive; u = inconclusive; x = no result shown; [ ] = dose if it differs, or a comment. Unless noted, calls follow the shape of the dose curve; as a rule, active = well fitted curve in the direction sought with a large enough effect; inconclusive = small, poorly fitted or top-dose-only effect, or another doubt; inactive = no such curve, though single readings can be large; an effect the other way counts as inactive or inconclusive. Unless noted, % is scaled to controls: 0 for no effect and ±100 for the full control effect.
SMILES,HT1080 IDH1KD tx,DT40 TDP1 CPT,DT40 TDP1 no CPT,ELG1 repair inh,HT1080NT lethal,IL1B secr inh
CC1(C)CC(=O)C(N=Nc2ccc3ncsc3c2)=C(O)C1,0%,-28%,-18%,x,4%,24
COc1ccc(NC(=O)CN(C)C(=O)Cc2n[nH]c(=O)c3ccccc23)cc1,-6%,9.2µM*,-10%,u,-15%,31
Fc1ccc(/C=N/Nc2nc3ccccc3[nH]2)cc1F,-4%,u,u,u,-2%,u
CCc1c(O)nc(SC2CC(=O)N(c3ccc(F)c(Cl)c3)C2=O)[nH]c1=O (stereo not drawn),14%,18%,8%,-8%,10%,27
O=C(COC(=O)C1CC(=O)N(Cc2ccccc2)C1)Nc1ccc(Cl)cc1F (stereo not drawn),8%,-13%,0%,-13%,1%,22
CCN(CC)S(=O)(=O)c1nnc(NC(=O)COc2ccc(C)cc2)s1,x,-22%,u,x,x,x
CS(=O)(=O)N1CCCCC1c1cc(C(=O)Nc2cccc(C#N)c2)no1 (stereo not drawn),6%,-17%,-16%,x,19%,-18
Cc1ccc2nc(-c3ccc(SCC(=O)Nc4nc(C)cs4)nc3)[nH]c2c1,-27%,18µM*,10µM*,u,-8%,9
CCc1cccc(CC)c1NC1=NS(=O)(=O)c2ccccc21,x,-2%,0%,x,x,x
O=c1oc2ccccc2n1CCCOc1ccccc1Cl,x,-20%,u,x,x,x
Cc1[nH]c2ccccc2c1/C=C/c1nc2ccccc2c(=O)[nH]1,16µM*,u,10µM*,u,u,-103*
COc1ccc(-c2ccc(C(c3c(C)[nH][nH]c3=O)c3c(C)[nH][nH]c3=O)o2)c([N+](=O)[O-])c1,26µM*,u,23µM*,u,8.2µM*,-74*
CSCCC(N)C(=O)O (stereo not drawn),x,-17%,19%,x,x,x
COc1ccc(-n2nc(C(=O)NCC(=O)N3CCN(c4ccccc4F)CC3)c3ccccc3c2=O)cc1OC,-5%,u,13µM*,u,1%,u
Cc1ccc(-n2ncc(C(=O)NCCN3CCc4ccccc4C3)c2C2CCN(C(=O)OC(C)(C)C)CC2)cc1C,x,16µM*,21µM*,x,x,x
CCOc1ccc(NC(=O)CN(C)C(=O)c2cn(-c3ccccc3)nc2-c2cccs2)cc1OCC,-24%,18µM*,u,21µM*,-5%,0
CCCCN(C)CCNC(=O)C(NC(=O)C1CCC(C)CC1)C(C)C (stereo not drawn),2%,-19%,-10%,18%,u,-14
Cc1sc(NC(=O)CN(CCc2ccccc2)C(=O)C2CC2)c(C(N)=O)c1C,10%,u,u,u,5%,8
CC(=O)N1NC(=Nc2ccccc2)SC1(C)C,-11%,u,16µM*,-6%,0%,-75*
O=C(Nc1ccncc1)c1ccc2c(c1)C(=O)N(C1CCCCC1)C2=O,u,18µM*,23µM*,-12%,-14%,30
N#CCCn1nc(-c2ccc(Br)cc2)cc1Nc1ccccc1NC(=O)C(F)(F)F,u,u,u,u,u,-78*
C#CCCOC(=O)N1C2=NC(C(=O)OC)=C(C(=O)OC)[C@@H]3Nc4ccccc4[C@]23C[C@H]1C(=O)OC,13%,8%,11%,x,14%,28
CN1CCCC2(CCN(C(=O)c3cc(C(F)(F)F)cc(C(F)(F)F)c3)CC2)C1,x,-4%,-30%,x,x,x
CCCCn1nnnc1C(c1cc2ccccc2o1)N1CCN(CC(=O)N2CCCC2)CC1 (stereo not drawn),8%,-18%,u,x,6%,-13
Cc1ccc(-c2[nH]nc3c2C(c2ccsc2)C(C#N)=C(N)O3)cc1 (stereo not drawn),-5%,-6%,-28%,14%,-15%,-29
SMILES,HT1080 IDH1KD tx,DT40 TDP1 CPT,DT40 TDP1 no CPT,ELG1 repair inh,HT1080NT lethal,IL1B secr inh
CCCCn1c(=O)nc2n(-c3ccc(F)cc3)c3ccccc3cc-2c1=O,x,9%,-9%,x,x,x
COc1ccccc1Cn1c(CNS(=O)(=O)c2ccc(CC(C)C)cc2)nc2cccnc21,x,21µM*,13µM*,x,x,x
Cc1ccc(CNC(=O)C2(C)CCN2C(=O)Cc2ccc(C(C)(C)C)cc2)cc1 (stereo not drawn),u,16µM*,18µM*,x,u,-14
O=[N+]([O-])c1ccc(CN2C=NS(=O)(=O)c3ccccc32)cc1,-17%,-18%,u,-1%,-4%,11
N=C1C(c2nc3ccccc3s2)=C(O)CN1C1CCCCC1,0%,7%,-14%,u,0%,-20
CN(CC(=O)Nc1ccc(OC(F)(F)F)cc1)S(=O)(=O)c1ccc2c(c1)CCC(=O)N2,x,u,12µM*,x,x,x
C/C(=N\Nc1nc(C)cc(-c2ccccc2)n1)c1cccc(N)c1,-1%,u,21µM*,u,-8%,5
Cc1ncc2c(c1CNC(=O)c1ccc3c(c1)OCO3)CCN(C(=O)/C=C/c1ccc(Cl)cc1)C2,x,-9%[9.04 µM],-27%,x,x,x
CCN(CC)S(=O)(=O)c1cc(NC(=O)Cn2cnc3ccccc3c2=O)ccc1C,-10%,u,u,u,1%,2
Cc1c(Cl)ccc2sc(NC(=O)c3ccc(S(=O)(=O)N4CCCC4)cc3)nc12,x,-25%,-21%,x,x,x
COc1cc(C(=O)NCc2ccc(S(N)(=O)=O)cc2)ccc1OCC(=O)N1CCOCC1,21%,-3%,2%,11%,10%,17
CCOC(=O)C1=CCN(S(=O)(=O)c2ccccc2F)C1c1cccc(C)c1 (stereo not drawn),-16%,u,u,x,-2%,25
Cc1ccc(CSc2nnc(-c3cccc(S(=O)(=O)N4CCOCC4)c3)n2CC(C)C)cc1,-17%,13µM*,8.2µM*,2%,-5%,u
Cc1cc(C(=O)N/N=C/c2c(CO)cnc(C)c2O)c2ccccc2n1,21µM*,u,u,-7%,u,162
COc1ccc2c(Sc3ccc(Cl)cc3)c(C(=O)NCCCN3CCCCC3)[nH]c2c1,x,23µM*,23µM*,x,x,x
COc1ccc(OC)c(CNC(=O)c2cc(=O)[nH]c3ccc(S(=O)(=O)N4CCCCC4C)cc23)c1 (stereo not drawn),x,u,16µM*,x,x,x
CCCNc1ncnc2c1cnn2-c1ccc(OC)cc1,x,x,x,5%,x,x
CCc1cc(OCCCCNCc2ccccc2)ccc1Cl,u,21µM*,18µM*,-2%,23µM*,-102*
Cc1noc(C)c1NC(=O)N(C)C[C@H]1OCCCC[C@@H](C)Oc2ccc(NC(=O)c3ccccc3)cc2C(=O)N([C@H](C)CO)C[C@@H]1C,1%,u,-19%,x,0%,-14
Cc1ccc(Sc2c(CO)c(-c3ccccc3)nn2C)cc1,1.2µM*,1.2µM*,0.73µM*,u,0.73µM*,-11
